Data published in PubChem BioAssay AID624255 (Broad Institute, 2012).
Hit rate of the full screen: of about 77,000 compounds, about 4,600 (6%) were called active. Inconclusive results (about 1%) are left out. Many of the other results were omitted from the sample, so actives are more common in it than they were. Values without a mark were called inactive.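 How the source made its calls: active means mean inhibition above about 93%, with at least 55% of replicates each passing it (limit read from the data, passing the limit was not always enough); inconclusive means only one of those two conditions holds; inactive means neither condition holds.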

Test: growth inhibition of T. cruzi in host fibroblasts – cell-based, beta-gal Tulahuen parasites, NIH3T3 host, luminescence, primary screen (AID 624255)
Settings: T. cruzi beta-gal in NIH3T3, GalScreen luminescence, 90 h; at 8.34 µM; active compounds read high
Work on `OC[C@@H]1[C@@H](c2ccc(C#CC3(O)CCCC3)cc2)[C@@H]2CN(Cc3cncnc3)CCCCN12` yielded an inhibition of 18.1%.
Work on `C[C@@H]1CCCCO[C@@H](CN(C)C(=O)Cc2ccccc2)[C@@H](C)CN([C@@H](C)CO)C(=O)c2cc(NC(=O)c3ccccc3)ccc2O1` yielded an inhibition of 60.5%.
In the case of `CC(C)(O)C#Cc1ccc([C@H]2[C@@H](CO)N3CCCCN(C(=O)c4ccncc4)C[C@H]23)cc1`, the inhibition is reported as 10.9%.
With `C[C@@H]1CCCCO[C@@H](CN(C)C(=O)Nc2ccc(C(F)(F)F)cc2)[C@H](C)CN([C@H](C)CO)C(=O)c2cc(NC(=O)C3CCCCC3)ccc2O1` the inhibition was 82.6%.
`C[C@@H]1CN([C@@H](C)CO)C(=O)c2cc(C#CC3CCCCC3)cnc2O[C@@H]1CN(C)Cc1cncnc1` showed an inhibition of 53.7%.
In the case of `CC(=O)N1CC[C@@H]2[C@@H](CO)N(C)c3ccc(-c4ccc(C#N)cc4)cc3[C@@H]21`, the inhibition is reported as 52.3%.
With `CCS(=O)(=O)Nc1ccc2c(c1)C(=O)N(C)[C@@H]1CC[C@@H](CC(=O)N3CCCCC3)O[C@H]1CO2` the inhibition was 54.2%.
For `Cc1ccc(-c2cnc3c(c2)C(=O)N([C@@H](C)CO)C[C@@H](C)[C@H](CN(C)Cc2ccccc2F)O3)cc1`, the inhibition was 111% (active).
For `COCC#Cc1cnc2c(c1)C(=O)N([C@@H](C)CO)C[C@@H](C)[C@@H](CN(C)C(=O)c1cccnc1)O2`, the inhibition was 71.4%.
With `COCC(=O)Nc1ccc2c(c1)OC[C@@H](C)N(Cc1cocn1)C[C@@H](C)[C@@H](OC)CN(C)C2=O` the inhibition was -2.18%.
In the case of `C[C@H](O)C#Cc1cnc2c(c1)C(=O)N([C@H](C)CO)C[C@H](C)[C@@H](CN(C)C(=O)Nc1ccc(F)cc1)O2`, the inhibition is reported as 41%.
Compound `C[C@H](O)C#Cc1ccc2c(c1)O[C@@H](CN(C)CC1CCCC1)[C@H](C)CN([C@@H](C)CO)S2(=O)=O` has an inhibition of 13.4%.
`CCCC#Cc1ccc([C@H]2[C@H]3CN(Cc4cncnc4)CCCCN3[C@H]2CO)cc1` showed an inhibition of 63.2%.
With `C[C@H]1CCCCO[C@H](CN(C)Cc2ccccc2)[C@@H](C)CN([C@@H](C)CO)C(=O)c2cc(NC(=O)c3ccccc3)ccc2O1` the inhibition was 102% (active).
Compound `CC(C)C#Cc1ccc2c(c1)O[C@H](CN(C)CC1CCOCC1)[C@@H](C)CN([C@H](C)CO)S2(=O)=O` has an inhibition of 93.8%.
With `COc1ccccc1NC(=O)N1CCCCN2[C@@H](CO)[C@@H](c3ccc(C#Cc4ccccc4)cc3)[C@@H]2C1` the inhibition was 94.4%.
For `Cc1cccc(-c2ccc([C@@H]3[C@H](CO)N4CCCCN(C(=O)c5ccc6c(c5)OCO6)C[C@@H]34)cc2)c1`, the inhibition was 98.3% (active).
Work on `C[C@@H]1CN([C@@H](C)CO)C(=O)c2cc(-c3ccc(F)cc3)cnc2O[C@H]1CN(C)C(=O)c1ccncc1` yielded an inhibition of 64.3%.
In the case of `N#C[C@@H]1N[C@@H](CO)[C@@H]1c1ccc(C#Cc2ccccc2F)cc1`, the inhibition is reported as 79.1%.
`CCCC#Cc1ccc([C@@H]2[C@@H](C#N)N(C(=O)C3CCC3)[C@H]2CO)cc1` gave an inhibition of 92.4%.
Compound `O=C(c1ccncc1)N1CCCCN2[C@H](CO)[C@@H](c3ccc(C#Cc4ccccn4)cc3)[C@H]2C1` has an inhibition of 91.2%.
With `CCCNC(=O)[C@@H]1[C@@H](CO)[C@@H]2Cn3c(ccc(/C=C/c4ccccc4)c3=O)[C@H]1N2CCC` the inhibition was 59.6%.
With `CC(=O)N(C)C[C@H]1Oc2cc(C#CCN(C)C)ccc2S(=O)(=O)N([C@@H](C)CO)C[C@@H]1C` the inhibition was 106% (active).
For `CCC(=O)N(C)C[C@H]1Oc2cc(C#CC3CCCC3)ccc2S(=O)(=O)N([C@H](C)CO)C[C@@H]1C`, the inhibition was 86.4%.
For `C[C@@H]1CCCCO[C@@H](CN(C)S(=O)(=O)c2ccc(Cl)cc2)[C@H](C)CN([C@@H](C)CO)C(=O)c2cc(NC(=O)Cc3ccccc3)ccc2O1`, the inhibition was 98.6% (active).
Compound `Cc1ccc(S(=O)(=O)N2C[C@H](O)COC[C@H]3O[C@H](CC(=O)N[C@H]4CCN(Cc5ccccc5)C4)CC[C@@H]32)cc1` has an inhibition of -33.7%.
With `O=C(NCC1CC1)[C@@H]1[C@@H](CO)[C@@H]2Cn3c(ccc(C4=CCCC4)c3=O)[C@H]1N2CCC(F)(F)F` the inhibition was -0.412%.
Compound `C[C@@H]1CN([C@H](C)CO)C(=O)Cc2cc(NC(=O)Cc3cn(C)c4ccccc34)ccc2O[C@@H]1CN(C)Cc1ccc(C(F)(F)F)cc1` has an inhibition of 89.6%.
Work on `C[C@@H]1CN([C@H](C)CO)C(=O)c2cc(NC(=O)Nc3ccc4c(c3)OCO4)ccc2O[C@@H](C)CCCCO[C@@H]1CN(C)Cc1ccc2c(c1)OCO2` yielded an inhibition of 81.6%.
For `C[C@H](CO)N1C[C@H](C)[C@@H](CN(C)C(=O)Nc2cc(F)ccc2F)Oc2cc(C#CC3CC3)ccc2S1(=O)=O`, the inhibition was 114% (active).
Compound `C[C@@H]1CCCCO[C@H](CN(C)C)[C@H](C)CN([C@@H](C)CO)C(=O)c2cc(NC(=O)Cc3ccccc3)ccc2O1` has an inhibition of -33.2%.
With `CC=Cc1ccc2n(c1=O)C[C@H]1[C@H](CO)[C@@H](C(=O)NC3CCCC3)N(Cc3ccncc3)[C@@H]21` (mixture of isomers) the inhibition was -33.3%.
`CCCN(C)C[C@H]1Oc2cc(C#CCC(C)C)ccc2S(=O)(=O)N([C@H](C)CO)C[C@H]1C` showed an inhibition of 75.8%.
Work on `COc1ccc(NC(=O)Nc2ccc3c(c2)C(=O)N([C@H](C)CO)C[C@@H](C)[C@@H](CN(C)C(=O)NC(C)C)OCCCC[C@H](C)O3)cc1` yielded an inhibition of 38.7%.
Compound `COc1cccc(-c2ccc3c(c2)[C@H]2[C@H](CCN2C(=O)c2ccc(F)cc2)[C@@H](CO)N3)c1` has an inhibition of 32.4%.
`O=C(Nc1cccc(F)c1)N[C@@H]1CC[C@@H](CCn2cc(Cc3ccccc3)nn2)O[C@@H]1CO` showed an inhibition of 42.3%.
In the case of `O=C(C[C@@H]1CC[C@@H]2[C@H](COC[C@H](O)CN2S(=O)(=O)c2ccc(Cl)cc2)O1)N[C@@H]1CCN(Cc2ccccc2)C1`, the inhibition is reported as 43.9%.
In the case of `Cc1noc(C)c1S(=O)(=O)Nc1ccc2c(c1)C(=O)N([C@@H](C)CO)C[C@@H](C)[C@@H](CN(C)S(=O)(=O)c1ccccc1)OCCCC[C@H](C)O2`, the inhibition is reported as -37.4%.
In the case of `COc1ccccc1C#Cc1ccc([C@@H]2[C@H](CO)N3CCCCN(CCC(F)(F)F)C[C@@H]23)cc1`, the inhibition is reported as 42.4%.
With `C[C@@H]1CN([C@@H](C)CO)C(=O)c2cc(NC(=O)C3CCCCC3)ccc2O[C@@H](C)CCCCO[C@@H]1CN(C)C(=O)Nc1ccccc1` the inhibition was 3.47%.
With `O=S(=O)(c1ccc(F)cc1)N1CCCCN2[C@H](CO)[C@@H](c3ccc(C#CC4CCCC4)cc3)[C@H]2C1` the inhibition was 88.5%.
For `CN1C(=O)c2cc(NC(=O)NC3CCCC3)ccc2OC[C@@H]2O[C@@H](CC(=O)O)CC[C@H]21`, the inhibition was -32.1%.
Work on `CCC(=O)N(C)C[C@@H]1Oc2cc(-c3ccccc3OC)ccc2S(=O)(=O)N([C@H](C)CO)C[C@H]1C` yielded an inhibition of 52.7%.
In the case of `O=C(NCC1CCCCC1)[C@H]1[C@H](CO)[C@H]2Cn3c(cccc3=O)[C@H]2N1C(=O)CC1CC1`, the inhibition is reported as 101% (active).
Compound `CN1C[C@H](O)COC[C@H]2O[C@H](CC(=O)NC3CCC3)CC[C@@H]21` has an inhibition of -61.9%.
`O=C(O)C[C@H]1C[C@@H]2c3cc(NC(=O)Nc4ccc(C(F)(F)F)cc4)ccc3O[C@@H]2[C@@H](CO)O1` gave an inhibition of -33%.
With `O=C(c1cnccn1)N1CC[C@@H]2[C@H](CO)Nc3ccc(-c4cccc(F)c4)cc3[C@@H]21` the inhibition was 109% (active).
`O=C(NC[C@@H]1[C@@H](c2ccccc2)[C@H](CO)N1C(=O)C1CCC1)NC1CCCC1` showed an inhibition of -28.8%.
For `OC[C@@H]1Nc2ccc(-c3cccc(F)c3)cc2[C@H]2[C@@H]1CCN2Cc1ccncc1`, the inhibition was 115% (active).
With `CCCNC(=O)[C@H]1[C@H](CO)[C@H]2Cn3c(ccc(C4=CCCC4)c3=O)[C@H]2N1C(=O)CC1CC1` the inhibition was -12.5%.
In the case of `C[C@@H]1CN([C@H](C)CO)C(=O)c2cc(NS(=O)(=O)c3cccs3)ccc2O[C@@H](C)CCCCO[C@@H]1CN(C)S(=O)(=O)c1cccs1`, the inhibition is reported as -40.5%.
For `COc1ccc(S(=O)(=O)N[C@H]2C=C[C@@H](CC(=O)O)O[C@@H]2CO)cc1`, the inhibition was 8.59%.
Work on `O=C(CC1CC1)N1CC[C@@H]2[C@H](CO)Nc3ccc(-c4ccc(F)cc4)cc3[C@@H]21` yielded an inhibition of 89.6%.
`O=C(C[C@H]1CC[C@H](NC(=O)c2ccc3c(c2)OCO3)[C@H](CO)O1)NCc1ccc(Oc2ccccc2)cc1` gave an inhibition of -47.4%.
In the case of `C[C@H](CO)N1C[C@H](C)[C@H](CN(C)Cc2ccc(-c3ccccc3)cc2)Oc2ccc(NC(=O)Nc3ccc(F)cc3)cc2CC1=O`, the inhibition is reported as 100% (active).
With `COc1cccc(-c2ccc3n(c2=O)C[C@@H]2[C@@H](CO)[C@H](C(=O)NCC4CC4)N(C(=O)NC(C)C)[C@H]32)c1` the inhibition was -3.92%.
Work on `C[C@H](CO)N1C[C@H](C)[C@@H](CN(C)C(=O)CCC(F)(F)F)OCCCC[C@H](C)Oc2ccc(NC(=O)C3CCCCC3)cc2C1=O` yielded an inhibition of 39.7%.
With `N#C[C@@H]1[C@@H](c2ccccc2)[C@@H](CO)N1C(=O)c1cc(Cl)cc(Cl)c1` the inhibition was 90.7%.
With `CC(=O)N1CCCCN2[C@H](C1)[C@@H](c1ccc(-c3ccc(F)cc3)cc1)[C@@H]2CO` the inhibition was 71%.
For `C[C@@H]1CN([C@@H](C)CO)S(=O)(=O)c2ccc(-c3cncnc3)cc2O[C@@H]1CN(C)C(=O)C1CC1`, the inhibition was 21.1%.
